Screens deposited in PubChem BioAssay by National Center for Advancing Translational Sciences (NCATS).
KCNH2 3.1 block: inhibitors of human KCNH2 3.1 potassium channel isoform; U2OS KCNH2 3.1, thallium flux FluxOr; hits give low values; activity change, % (tested at about 1.8 µM); 340,000 compounds, 0.95% hits;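 active = maximum activity change below -70%; inconclusive = maximum activity change from -70% to -50%; inactive = maximum activity change above -50%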;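 also: thallium influx rate constant from kinetic fluorescence after stimulation buffer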
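U2OS cells transduced with KCNH2 3.1 mutant virus (1.77 x 10^8 /mL, 4 h), plated overnight at 37 C, loaded 45 min with FluxOr dye plus Red40 quencher. Thallium flux rate constant from kinetic reads after stimulation buffer, normalised to controls.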
KB-3-1 tox: KB-3-1 parental cell cytotoxicity; KB-3-1 viability, CellTiter-Glo ATP luminescence, 72 h; Potency, µM (highest dose often 46.1 µM), most hits filed as cytotoxic; 400,000 compounds, 1.4% hits; AID 1347075; also: nearly all actives have a fitted effect of over 60% in size
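Cytotoxicity measured as CellTiter-Glo luminescence after 72 h at 37 C. Compound titrations were pinned onto drug-naive KB-3-1 parental adenocarcinoma cells grown in DMEM with 10% FBS, and normalized data fitted to concentration-response curves.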
SW480 rerep: inducers of DNA re-replication in SW480 colon cancer cells; 340,000 compounds, 1.8% hits; Potency, µM (top dose mostly 46.1 µM), most hits filed as activators; SW480 DNA re-replication, Hoechst DNA content imaging, 48 h; also: nearly all actives have a fitted effect of over 55% in size
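DNA re-replication was detected as more nuclei of elevated Hoechst intensity after 48 hr exposure to compound (23 nL pinned per well of 250 cells).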
MCF10A rereplic: DNA re-replication induction in MCF 10a cells. MCF 10A DNA re-replication, Hoechst nuclear intensity, 48 h. Potency, µM (titrated, usually from 46.1 µM), actives largely listed as activators. 350,000 compounds, 2.9% hits; also: nearly all actives have a fitted effect of over 50% in size
KB-V1 MDR tox: kills drug-selected multidrug resistant KB-V1 cells | KB-V1 MDR cells viability, CellTiter-Glo, 72 h | Potency, µM (doses to about 46.1 µM), actives largely listed as cytotoxic | 400,000 compounds, 3.4% hits | AID 1347076; also: nearly all actives have a fitted effect of over 60% in size
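Luminescent ATP read-out (CellTiter-Glo, 10 min) measures survival of drug-selected KB-V1 MDR cells after 72 h, 37 degrees C compound exposure. Medium: phenol-red-free DMEM, 10% FBS. Values from fitted concentration-response curves.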
hERG WT inh: KCNH2 (human, wildtype) channel inhibition | U2OS, BacMam KCNH2, thallium flux FluxOr; hits give low values | Q12809 | 340,000 compounds, 0.37% hits | activity change, % at 1.84 µM;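 active = maximum activity change below -70%; inconclusive = maximum activity change between -70% and -50%; inactive = maximum activity change above -50%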
Target sequence (Q12809 whole entry, looked up): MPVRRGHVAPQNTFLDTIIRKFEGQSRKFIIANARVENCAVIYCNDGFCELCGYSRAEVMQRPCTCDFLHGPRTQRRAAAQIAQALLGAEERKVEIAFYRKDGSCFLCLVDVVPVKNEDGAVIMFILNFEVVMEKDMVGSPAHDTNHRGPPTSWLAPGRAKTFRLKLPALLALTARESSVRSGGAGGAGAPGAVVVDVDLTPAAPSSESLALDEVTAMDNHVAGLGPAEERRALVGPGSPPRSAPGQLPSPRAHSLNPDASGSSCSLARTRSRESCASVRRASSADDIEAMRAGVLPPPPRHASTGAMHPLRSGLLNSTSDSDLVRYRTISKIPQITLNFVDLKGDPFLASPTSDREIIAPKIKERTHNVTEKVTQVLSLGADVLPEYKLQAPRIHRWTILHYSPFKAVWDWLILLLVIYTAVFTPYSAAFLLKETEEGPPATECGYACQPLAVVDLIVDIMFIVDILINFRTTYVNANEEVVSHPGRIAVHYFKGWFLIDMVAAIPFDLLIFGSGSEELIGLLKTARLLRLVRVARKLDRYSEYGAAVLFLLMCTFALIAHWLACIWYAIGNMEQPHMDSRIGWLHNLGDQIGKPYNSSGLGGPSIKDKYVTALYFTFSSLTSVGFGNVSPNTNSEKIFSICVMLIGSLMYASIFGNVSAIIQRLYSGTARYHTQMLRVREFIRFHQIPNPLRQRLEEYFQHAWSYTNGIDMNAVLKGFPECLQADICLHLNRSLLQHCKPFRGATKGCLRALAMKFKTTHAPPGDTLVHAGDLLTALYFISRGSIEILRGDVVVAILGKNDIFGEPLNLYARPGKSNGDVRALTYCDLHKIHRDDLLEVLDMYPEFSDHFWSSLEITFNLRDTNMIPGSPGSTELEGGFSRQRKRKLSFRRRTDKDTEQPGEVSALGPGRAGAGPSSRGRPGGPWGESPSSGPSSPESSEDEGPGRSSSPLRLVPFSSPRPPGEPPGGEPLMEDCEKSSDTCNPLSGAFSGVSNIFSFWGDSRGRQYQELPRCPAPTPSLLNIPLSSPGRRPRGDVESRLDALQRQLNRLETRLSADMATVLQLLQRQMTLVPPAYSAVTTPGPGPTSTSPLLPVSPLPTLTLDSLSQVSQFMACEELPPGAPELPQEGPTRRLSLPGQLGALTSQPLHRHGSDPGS
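U2OS cells transduced with wild-type KCNH2 virus are loaded with FluxOr dye for 45 min, and thallium flux is measured in kinetic reads before and after stimulation buffer. Rate constants are normalized to DMSO controls.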
Each line names hits and unclear results; the compound was inactive in the other large screens. The list is not random: actives were taken first. Their share in the collection is about 7.6%. Unless noted, calls follow the shape of the dose curve; as a rule, active = well fitted curve in the direction sought with a large enough effect; inconclusive = small, poorly fitted or top-dose-only effect, or another doubt; inactive = no such curve, though single readings can be large; an effect the other way counts as inactive or inconclusive.

Cc1ccc(O)c(C(=O)c2cc(C(=O)NCCc3ccccc3)c(=O)n(CCc3ccccc3)c2)c1	SW480 rerep inconclusive, MCF10A rereplic inconclusive
CC(C)(C)NC(=O)CN(C(=O)c1ccc(CN2CCOCC2)o1)c1ccc2c(c1)OCCO2	none
COc1ccc(-c2nc(SCC(=O)NCc3ccco3)c(-c3ccccc3)[nH]2)cc1OC	MCF10A rereplic 20.6µM
Nc1ccccc1C(=O)NC(=O)Nc1ccc(Oc2ncc(Br)cn2)c(Cl)c1	KB-3-1 tox 0.21µM, SW480 rerep 0.52µM, MCF10A rereplic inconclusive, KB-V1 MDR tox 0.13µM
CN1CCN(c2ccc(NC(=O)COc3ccc4ccccc4c3)cc2)CC1	SW480 rerep inconclusive, MCF10A rereplic 16µM, KB-V1 MDR tox inconclusive
N=c1c2cn[nH]c2nc(SCC(=O)c2ccc(Br)cc2)n1-c1ccc(Br)cc1	none
O=S(=O)(c1ccc2c(c1)OCCO2)N1CCN(c2ncnc3sccc23)CC1	KB-3-1 tox inconclusive, SW480 rerep inconclusive
CN(C)c1ccc(Cn2ccc3ccccc32)cc1	none (no result: KCNH2 3.1 block, SW480 rerep, MCF10A rereplic, hERG WT inh)
O=C1N=C(N2CCCCC2)S/C1=C\c1ccccc1F	none
Nc1nc(-c2ccc(Cl)cc2)nc(-c2ccc(Cl)cc2)n1	MCF10A rereplic inconclusive
COc1cccc(NC2c3ccccc3C(=O)N2Cc2ccccc2Cl)c1 (stereo unspecified)	SW480 rerep 20.6µM, MCF10A rereplic inconclusive
CN(C)CCCNc1oc(/C=C/c2cccs2)nc1S(=O)(=O)c1ccccc1	SW480 rerep 12µM, MCF10A rereplic inconclusive
Fc1ccc(-c2nc3c(Cl)cc(C(F)(F)F)cn3c2Cc2cccc(Cl)c2)cc1	KB-3-1 tox 23µM (no result: KCNH2 3.1 block, SW480 rerep, MCF10A rereplic, hERG WT inh)
Cc1ccc(-c2nc3cccnc3o2)cc1NC(=O)COc1ccc(C(C)(C)C)cc1	KB-3-1 tox inconclusive, SW480 rerep inconclusive, MCF10A rereplic 18.4µM, KB-V1 MDR tox inconclusive
NNc1nc2c(-c3cccc(C(F)(F)F)c3)nnn2c2ccccc12	KB-3-1 tox inconclusive, SW480 rerep 3.66µM, MCF10A rereplic 2.91µM, KB-V1 MDR tox inconclusive
COC(=O)c1sccc1S(=O)(=O)N1CCN(c2ccccc2OC)CC1	none (no result: KCNH2 3.1 block, SW480 rerep, MCF10A rereplic, hERG WT inh)
Cc1cc(C)c2c(=O)n3c(nc2c1)C(Cc1ccccc1)NC(=O)c1cc2ccccc2cc1-3 (stereo unspecified)	none (no result: SW480 rerep, MCF10A rereplic)
COc1ccc(-c2noc(CN(C)S(=O)(=O)c3ccc(Cl)cc3)n2)cc1OC	KB-3-1 tox inconclusive, KB-V1 MDR tox 7.31µM
Cc1cc(NCCCCCCCNc2cc(C)nc3cc([N+](=O)[O-])ccc23)c2ccc([N+](=O)[O-])cc2n1	KB-3-1 tox inconclusive, SW480 rerep inconclusive, MCF10A rereplic 3.7µM, KB-V1 MDR tox 21µM (no result: KCNH2 3.1 block)
Cc1cccc(OCCN2CSC(=S)N(C)C2)c1	KB-3-1 tox 8.2µM, SW480 rerep inconclusive, MCF10A rereplic 5.8µM, KB-V1 MDR tox 10µM
CCOC(=O)C1=NS(=O)(=O)NC(C)=C1	none
COc1ccccc1C(=O)NCCOc1ccc(C)c(C)c1	MCF10A rereplic inconclusive
CC1(C)CC(=O)c2sc(NS(=O)(=O)c3ccc(Cl)cc3)nc2C1	none
O=C(Nc1ccccc1)c1ccc(=O)[nH]n1	none
NC1=NC(=O)/C(=C/c2cccs2)S1	none
Cc1ccc(NC(=O)C2CC(=O)N(Cc3ccco3)C2)cc1 (stereo unspecified)	none
COc1ccc(CNn2c(-c3cccc(C)c3)nc3ccccc3c2=O)cc1OC	KB-V1 MDR tox 23µM
Cc1c(C(=O)OCC2CCCO2)[nH]c2c1C(=O)CC(c1ccc(N(C)C)cc1)C2 (stereo unspecified)	KB-3-1 tox inconclusive, KB-V1 MDR tox 21µM
CN(N=O)c1ccc(/C=C/c2ccnc3ccccc23)cc1	none (no result: KCNH2 3.1 block, SW480 rerep, MCF10A rereplic, hERG WT inh)
O=C(NNS(=O)(=O)c1ccc(F)cc1)c1ccccc1F	SW480 rerep 18µM
COc1cc([N+](=O)[O-])ccc1NC(=O)CC1SC(=Nc2ccc(F)cc2)N(CCC2=CCCCC2)C1=O (stereo unspecified)	KB-3-1 tox 9.2µM, MCF10A rereplic inconclusive, KB-V1 MDR tox inconclusive
N#Cc1ccsc1NC(=O)CN1CCN(S(=O)(=O)c2ccc3ccccc3c2)CC1	KB-V1 MDR tox 6.5µM
O=C(OCc1ccccc1)/C(=C/c1ccccc1Cl)NC(=O)c1ccco1	MCF10A rereplic inconclusive (no result: KB-3-1 tox, KB-V1 MDR tox)
CCOc1ccc(/C=C2\SC(=S)NC2=O)cc1OC	none
CCC(CC)C(=O)Nc1cccc(C(=O)c2ccccc2)c1	KB-V1 MDR tox 9.2µM
